Assay results as given in PubChem BioAssay (NCATS).
Records with an inconclusive call do not appear. Where a call stands in place of a potency, no number is given. Activity calls are given as the source filed them. Calls follow the shape of the dose curve; as a rule, active = well fitted curve in the direction sought with a large enough effect; inconclusive = small, poorly fitted or top-dose-only effect, or another doubt; inactive = no such curve, though single readings can be large; an effect the other way counts as inactive or inconclusive.

Tests used:
[1] = qHTS of pediatric cancer cell lines to identify multiple opportunities for drug repurposing: Primary screen for SK-N-SH cells (AID 1347098); also: nearly all actives have a fitted effect of over 65% in size; also: potency is read from the fitted curve at half-maximal effect
How it was run: (§1)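 Cells (500-1,000/well) rested 5 h, then received compounds for 48 h; metabolically active cells were measured by CellTiter-Glo luminescence. Final concentrations spanned up to 46 µM (MIPE, 11-point) or 0.59 nM-46 µM (NPC, 8-point) in primary screens, 11-point in follow-ups.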

[2] = qHTS of pediatric cancer cell lines to identify multiple opportunities for drug repurposing: Primary screen for OHS-50 cells (AID 1347103); also: nearly all actives have a fitted effect of over 40% in size; also: potency is read from the fitted curve at half-maximal effect
How it was run: as §1

[3] = qHTS of pediatric cancer cell lines to identify multiple opportunities for drug repurposing: Primary screen for RD cells (AID 1347104); also: nearly all actives have a fitted effect of over 55% in size; also: potency is read from the fitted curve at half-maximal effect
How it was run: (§2)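 Phenotypic viability qHTS, 48 h compound exposure, CellTiter-Glo luminescence read-out; multi-concentration dosing so that potency and efficacy derive directly from the primary screen's curves.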

[4] = qHTS of pediatric cancer cell lines to identify multiple opportunities for drug repurposing: Primary screen for control Hh wild type fibroblast cells (AID 1347106);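 also: series mostly up to about 46 µM; a drop in luminescence marks cytotoxicity and a rise apparent proliferation; nearly all actives have a fitted effect of over 55% in size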
How it was run: (§3)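 Viability after 48 h compound treatment at 37C, 500-1,000 cells/well, read as ATP luminescence with CellTiter-Glo. Primary screens used 11-point (MIPE, 0.78 nM-46 µM) or 8-point (NPC, 0.59 nM-46 µM) final concentrations; follow-up screens used 11-point dilutions.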

[5] = qHTS of pediatric cancer cell lines to identify multiple opportunities for drug repurposing: Primary screen for Saos-2 cells (AID 1347097); also: nearly all actives have a fitted effect of over 40% in size; also: potency is read from the fitted curve at half-maximal effect
How it was run: as §2

[6] = qHTS of pediatric cancer cell lines to identify multiple opportunities for drug repurposing: Primary screen for LAN-5 cells (AID 1347100); also: potency is read from the fitted curve at half-maximal effect
How it was run: as §3

[7] = qHTS of pediatric cancer cell lines to identify multiple opportunities for drug repurposing: Primary screen for Rh18 cells (AID 1347102); also: nearly all actives have a fitted effect of over 65% in size
How it was run: as §3

[8] = qHTS of pediatric cancer cell lines to identify multiple opportunities for drug repurposing: Primary screen for MG 63 (6-TG R) cells (AID 1347105); also: nearly all actives have a fitted effect of over 50% in size; also: potency is read from the fitted curve at half-maximal effect
How it was run: as §2

[9] = qHTS of pediatric cancer cell lines to identify multiple opportunities for drug repurposing: Primary screen for Rh30 cells (AID 1347107); also: series mostly up to about 46 µM; nearly all actives have a fitted effect of over 75% in size
How it was run: as §3

[10] = qHTS of pediatric cancer cell lines to identify multiple opportunities for drug repurposing: Primary screen for Rh41 cells (AID 1347108); also: nearly all actives have a fitted effect of over 70% in size; also: potency is read from the fitted curve at half-maximal effect
How it was run: as §2

[11] = qHTS of pediatric cancer cell lines to identify multiple opportunities for drug repurposing: Primary screen for BT-12 cells (AID 1347101); also: nearly all actives have a fitted effect of over 25% in size; also: potency is read from the fitted curve at half-maximal effect
How it was run: as §1

[12] = qHTS of pediatric cancer cell lines to identify multiple opportunities for drug repurposing: Primary screen for U-2 OS cells (AID 1347096); also: nearly all actives have a fitted effect of over 50% in size
How it was run: as §3

[13] = qHTS of pediatric cancer cell lines to identify multiple opportunities for drug repurposing: Primary screen for NB1643 cells (AID 1347099); also: nearly all actives have a fitted effect of over 50% in size; also: potency is read from the fitted curve at half-maximal effect
How it was run: as §2

[14] = qHTS of pediatric cancer cell lines to identify multiple opportunities for drug repurposing: Confirmatory screen for NB1643 cells (AID 1347109); also: nearly all actives have a fitted effect of over 45% in size
How it was run: as §3

[15] = qHTS of pediatric cancer cell lines to identify multiple opportunities for drug repurposing: Confirmatory screen for A673 cells (AID 1347110); also: nearly all actives have a fitted effect of over 65% in size
How it was run: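 Concentration-response curves came straight from titrations: 11 points (0.78 nM to 46 µM) for MIPE and several concentrations (0.59 nM to 46 µM) for NPC in primary, 11 points in follow-up. Readout: ATP luminescence at 48 h.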

[16] = qHTS of pediatric cancer cell lines to identify multiple opportunities for drug repurposing: Confirmatory screen for SK-N-MC cells (AID 1347111);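 also: potency is read from the fitted curve at half-maximal effect; cells exposed to compound for 48 h before the readout; nearly all actives have a fitted effect of over 70% in size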
How it was run: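 SK-N-MC cells at 500-1,000 cells/well in growth media were pre-incubated 5 h, then exposed to compounds at 11-point dilutions for 48 h at 37 degrees C, 5% CO2. Viability was read as CellTiter-Glo luminescence.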

[17] = qHTS of pediatric cancer cell lines to identify multiple opportunities for drug repurposing: Confirmatory screen for LAN-5 cells (AID 1347113); also: nearly all actives have a fitted effect of over 65% in size
How it was run: as §3

With `O=C(Nc1ccc(Cl)cc1)Nc1ccc(Cl)c(Cl)c1` the Potency [1] was 12.2 µM (active), the Potency [2] was 24.6 µM (active) and the Potency [3] was 23.7 µM (active). For the same compound, the Potency [4] was “inactive”.
With `C/C(=C(/OCCOc1ccc(Cl)cc1)c1ccc(Cl)cc1Cl)n1ccnc1` the Potency [5] was “inactive”, the Potency [6] was “inactive” and the Potency [7] was “inactive”. The Potency [8] was “inactive”, the Potency [4] was “inactive” and the Potency [9] was “inactive”. For the same compound, the Potency [10] was “inactive”.
In the case of `CCN(CC)CCOc1ccc(/C(=C(\Cl)c2ccccc2)c2ccccc2)cc1`, the Potency [5] is reported as 26.6 µM (active), the Potency [1] is reported as 30.7 µM (active) and the Potency [6] is reported as 18.8 µM (active). The Potency [11] was 15.5 µM (active), the Potency [2] was 24.6 µM (active) and the Potency [3] was 23.7 µM (active). The Potency [4] was “inactive” and the Potency [9] was “inactive”.
In the case of `CCCC(=O)O[C@]1(C(=O)CCl)[C@@H](C)C[C@H]2[C@@H]3CCC4=CC(=O)C=C[C@]4(C)[C@@]3(F)C(=O)C[C@@]21C`, the Potency [12] is reported as “inactive”, the Potency [1] is reported as “inactive” and the Potency [13] is reported as “inactive”. The Potency [7] was “inactive”, the Potency [2] was 13.8 µM (active) and the Potency [8] was “inactive”. For the same compound, the Potency [9] was “inactive”, the Potency [14] was “inactive” and the Potency [15] was “inactive”. The Potency [16] was 14.7 µM (active) and the Potency [17] was “inactive”.
With `Nc1cc(C(F)(F)F)ccc1S` the Potency [6] was “inactive”, the Potency [8] was “inactive” and the Potency [9] was “inactive”.
In the case of `O=C(NO)c1ccccc1`, the Potency [12] is reported as “inactive”, the Potency [6] is reported as “inactive” and the Potency [11] is reported as “inactive”. For the same compound, the Potency [2] was “inactive”, the Potency [8] was “inactive” and the Potency [4] was “inactive”. For the same compound, the Potency [9] was “inactive”.
With `NC(=O)C1(N2CCCCC2)CCN(CCCN2c3ccccc3CCc3ccc(Cl)cc32)CC1` the Potency [5] was 21.1 µM (active), the Potency [1] was 13.7 µM (active) and the Potency [11] was 19.5 µM (active). The Potency [2] was 24.6 µM (active).
In the case of `Nc1cccc2c(N)cccc12`, the Potency [12] is reported as “inactive”, the Potency [1] is reported as 28 µM (active) and the Potency [6] is reported as “inactive”. The Potency [2] was 31.7 µM (active), the Potency [8] was “inactive” and the Potency [4] was “inactive”. For the same compound, the Potency [10] was 30.6 µM (active).
For `CCOC(=O)N1CCC(n2c(=O)[nH]c3cc(Cl)ccc32)CC1`, the Potency [5] was “inactive”, the Potency [1] was “inactive” and the Potency [13] was “inactive”. For the same compound, the Potency [6] was “inactive”, the Potency [3] was “inactive” and the Potency [4] was “inactive”. For the same compound, the Potency [9] was “inactive” and the Potency [10] was “inactive”.
In the case of `O=C1NC2CCCCN2C12CCN(CCCN1c3ccccc3CCc3ccc(Cl)cc31)CC2` (centres undefined), the Potency [5] is reported as 23.7 µM (active), the Potency [1] is reported as 27.3 µM (active) and the Potency [11] is reported as 15.5 µM (active). For the same compound, the Potency [2] was 27.6 µM (active), the Potency [4] was “inactive” and the Potency [9] was “inactive”.
With `O=S(=O)(O)c1ccc2nc(-c3ccccc3)[nH]c2c1` the Potency [4] was “inactive”.
For `CCCCCOc1ccccc1/C(=C\SC)n1ccnc1`, the Potency [12] was “inactive”, the Potency [1] was “inactive” and the Potency [6] was “inactive”. The Potency [7] was “inactive”, the Potency [8] was “inactive” and the Potency [9] was “inactive”.
For `CCCCCCCCCCCCCCCCCCNC(=O)OC1CCN(C(=O)OC[C@H](COC(=O)N(Cc2cccc[n+]2CC)C(=O)c2ccccc2OC)OC)CC1`, the Potency [11] was 8.71 µM (active), the Potency [2] was 11 µM (active) and the Potency [3] was 23.7 µM (active). For the same compound, the Potency [4] was “inactive”.
For `CC(CC1c2ccccc2CCc2ccccc21)CN(C)C` (centres undefined), the Potency [12] was “inactive”, the Potency [13] was “inactive” and the Potency [6] was “inactive”. For the same compound, the Potency [7] was “inactive”, the Potency [8] was “inactive” and the Potency [4] was “inactive”. The Potency [9] was “inactive” and the Potency [10] was “inactive”.
In the case of `O=C(c1cc(O)c(O)c(O)c1)c1ccc(O)c(O)c1O`, the Potency [5] is reported as 26.6 µM (active), the Potency [13] is reported as “inactive” and the Potency [7] is reported as “inactive”. The Potency [2] was 24.6 µM (active), the Potency [3] was “inactive” and the Potency [8] was “inactive”. The Potency [4] was “inactive” and the Potency [10] was “inactive”.
With `CCCN(CCC)C(=O)C(CCC(=O)OCCCN1CCN(CCOC(=O)Cc2c(C)n(C(=O)c3ccc(Cl)cc3)c3ccc(OC)cc23)CC1)NC(=O)c1ccccc1` (centres undefined) the Potency [13] was “inactive”, the Potency [11] was “inactive” and the Potency [4] was “inactive”. For the same compound, the Potency [9] was “inactive” and the Potency [10] was “inactive”.
In the case of `CCCCCC(=O)O[C@]1(C(C)=O)CC[C@H]2[C@@H]3CCC4=CC(=O)CC[C@]4(C)[C@H]3CC[C@@]21C`, the Potency [1] is reported as 24.4 µM (active), the Potency [13] is reported as 18.8 µM (active) and the Potency [6] is reported as 26.6 µM (active). The Potency [11] was 27.6 µM (active), the Potency [2] was 15.5 µM (active) and the Potency [8] was “inactive”. The Potency [4] was “inactive” and the Potency [9] was “inactive”.
For `COCCc1ccccn1`, the Potency [1] was “inactive”, the Potency [13] was “inactive” and the Potency [6] was “inactive”. The Potency [11] was “inactive”, the Potency [7] was “inactive” and the Potency [2] was “inactive”. The Potency [8] was “inactive”, the Potency [4] was “inactive” and the Potency [9] was “inactive”. The Potency [10] was “inactive”.
For `CCCC(=O)c1cc(O)c(O)cc1O`, the Potency [13] was “inactive”, the Potency [11] was “inactive” and the Potency [8] was “inactive”.
In the case of `Cc1cccc(N(C)C(=S)Oc2ccc3c(c2)CCC3)c1`, the Potency [12] is reported as “inactive”, the Potency [13] is reported as “inactive” and the Potency [6] is reported as “inactive”. For the same compound, the Potency [7] was “inactive”, the Potency [3] was “inactive” and the Potency [8] was “inactive”. For the same compound, the Potency [9] was “inactive”.
For `CCCCC/C=C\C/C=C\CCCCCCCC(=O)NC(C)c1ccccc1` (centres undefined), the Potency [12] was “inactive”, the Potency [6] was “inactive” and the Potency [7] was “inactive”. For the same compound, the Potency [3] was “inactive”, the Potency [8] was “inactive” and the Potency [4] was “inactive”. The Potency [9] was “inactive”.
For `CCCCCCCCCCCCCCCC[N+](C)(C)Cc1ccccc1`, the Potency [5] was 23.7 µM (active), the Potency [6] was 21.1 µM (active) and the Potency [11] was 11 µM (active). The Potency [2] was 11 µM (active) and the Potency [8] was 26.6 µM (active).
For `CC(=O)Oc1ccc(C2(c3ccc(OC(C)=O)cc3)Oc3ccccc3NC2=O)cc1`, the Potency [5] was 11.9 µM (active), the Potency [11] was 19.5 µM (active) and the Potency [7] was “inactive”. The Potency [8] was 4.22 µM (active) and the Potency [9] was “inactive”.
In the case of `CC(C)(C)C1CCC(CC2=C(O)c3ccccc3C(=O)C2=O)CC1` (centres undefined), the Potency [12] is reported as “inactive”, the Potency [6] is reported as 9.44 µM (active) and the Potency [11] is reported as 24.6 µM (active). The Potency [7] was “inactive”, the Potency [2] was 3.89 µM (active) and the Potency [4] was “inactive”.
In the case of `OCc1c[nH]c2ccccc12`, the Potency [7] is reported as “inactive”, the Potency [4] is reported as “inactive” and the Potency [9] is reported as “inactive”.
In the case of `C[N+]1(CC2COC(c3ccccc3)(c3ccccc3)O2)CCCCC1` (centres undefined), the Potency [5] is reported as “inactive”, the Potency [1] is reported as “inactive” and the Potency [13] is reported as “inactive”. For the same compound, the Potency [6] was “inactive”, the Potency [11] was “inactive” and the Potency [7] was “inactive”. For the same compound, the Potency [2] was “inactive”, the Potency [3] was “inactive” and the Potency [8] was “inactive”. For the same compound, the Potency [10] was “inactive”.
In the case of `C/C=C(/C(=C/C)c1ccc(OC(C)=O)cc1)c1ccc(OC(C)=O)cc1`, the Potency [12] is reported as “inactive”, the Potency [1] is reported as “inactive” and the Potency [11] is reported as “inactive”. The Potency [7] was “inactive”, the Potency [3] was “inactive” and the Potency [4] was “inactive”. The Potency [9] was “inactive” and the Potency [10] was “inactive”.
In the case of `Cc1cccc(N(C)C(=S)Oc2ccc3c(c2)C2CCC3C2)c1` (centres undefined), the Potency [1] is reported as “inactive”, the Potency [6] is reported as “inactive” and the Potency [8] is reported as “inactive”. For the same compound, the Potency [9] was “inactive” and the Potency [10] was “inactive”.
